Here are results for 39 compounds from the supplement of paper PMC3484114.

± gives the standard deviation.

The subject of the experiment is OVCAR-3-derived ovarian cancer stem-like cells (spheroids). The experiment in a line: cell growth relative to untreated control; higher = more growth (less inhibition). To be noted: 2.29 µM; 96 h. The method in brief:
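Viability of stem-like cells from OVCAR-3 spheroids was assessed with TOX8 resazurin fluorescence at ex 560/em 590 nm. The cells had been trypsin-dissociated, seeded at 50,000 cells/mL in stem cell medium in ultra-low attachment 96-well plates and preincubated 24 h, then treated with compounds at 2.29 uM for 96 h at 37°C, 5% CO2, in 4 replicate wells, with fluorescence read after 4 h. Results were converted to percent growth against untreated wells after blank subtraction and Grubbs outlier removal.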
`O=C(CC(O)(C(F)(F)F)C(F)(F)Cl)CC(O)(C(F)(F)F)C(F)(F)Cl` (centres undefined) came in with a cell growth of 66.8 ± 21%.

`Cc1c2oc3c(C)ccc(C(=O)N[C@@H]4C(=O)N[C@H](C(C)C)C(=O)N5CCC[C@H]5C(=O)N(C)CC(=O)N(C)[C@@H](C(C)C)C(=O)O[C@@H]4C)c3nc-2c(C(=O)N[C@@H]2C(=O)N[C@H](C(C)C)C(=O)N3CCC[C@H]3C(=O)N(C)CC(=O)N(C)[C@@H](C(C)C)C(=O)O[C@@H]2C)c(N)c1=O`: the cell growth amounted to 8.44 ± 3.9%.

In turn, `O=C1Nc2c(Cl)cc(Cl)cc2C1=NN=Cc1ccco1` returned a cell growth of 84.3 ± 20%.

The compound `CC(=O)/C(=C\c1cccc([N+](=O)[O-])c1)C(=O)Nc1ccccc1C` registered a cell growth of 81.8 ± 22%.

In turn, `CC(C)C1(Cl)CCC2C3(C)CCCC(C)(C(=O)O)C3CC(Cl)C2(Cl)C1Cl` (centres undefined) registered a cell growth of 94.6 ± 30%.

The compound `CC(=O)Nc1ccc(-c2nc3ccccc3s2)cc1` had a cell growth of 171 ± 32%.

For `O=C(ON=C1c2ccccc2C(Br)C(Br)c2ccccc21)c1ccccc1` (centres undefined), the cell growth is 107 ± 22%.

Consider `COc1ccc(C2c3cc4c(c(OC)c3CC3OCC(=O)C32)OCO4)cc1OC` (centres undefined), for which the cell growth was 41.3 ± 11%.

For the compound `O=NN(CCCl)C(=O)NCc1ccc[n+]([O-])c1`, the cell growth was determined as 76.9 ± 13%.

`N#CC1CC(c2ccccc2)Nc2cc(Cl)ccc2N1` (centres undefined) displayed a cell growth of 80.4 ± 20%.

Consider `NC(=O)NO`, for which the cell growth was determined as 107 ± 15%.

`O=C1OC(c2ccco2)=N/C1=C\c1ccc(Cl)c(Cl)c1`: the cell growth came to 17.7 ± 5%.

`CNc1nc(N(C)C)nc(N(C)C)n1` yielded a cell growth of 89.9 ± 20%.

Take `CC1OC(CC(=O)O)CC2=C1C(=O)c1c(O)cccc1C2=O` (centres undefined): the cell growth came to 130 ± 42%.

`Cc1ccc(Nc2nc(C)c(C(/C=C/c3ccc(/C=C/C(=N\NC(=O)C[n+]4ccccc4)c4sc(Nc5ccc(C)cc5[N+](=O)[O-])nc4C)cc3)=N/NC(=O)C[n+]3ccccc3)s2)c([N+](=O)[O-])c1` yielded a cell growth of 110 ± 11%.

In the case of `NC(N)=N/N=C(\c1ccc(Cl)cc1)C1CC1`, the cell growth came out at 200 ± 43%.

The compound `C/C(=N\Nc1nc2ccccc2s1)c1ccncn1` registered a cell growth of 30.8 ± 7.4%.

For the compound `CCCCCCCCCCNCCSSCc1ccc(Cl)cc1`, the cell growth was 126 ± 23%.

`CCOC(=O)CCc1c(C)c2c(O)cc(O)cc2oc1=O` had a cell growth of 100 ± 21%.

Compound `CC(=O)SC(SC(C)=O)SC(C)=O` displayed a cell growth of 97.1 ± 26%.

Consider `S=c1nc[nH]c2nc[nH]c12`, for which the cell growth amounted to 95.2 ± 8.4%.

Compound `CO[C@H]1/C=C\C=C(/C)C(=O)NC2=CC(=O)C(N)=C(C[C@@H](C)C[C@H](OC)[C@H](O)[C@@H](C)/C=C(\C)[C@@H]1OC(N)=O)C2=O` registered a cell growth of 29.6 ± 4.9%.

In turn, `CC(C)(C)c1ccc(OC2CCO2)cc1` (centres undefined) had a cell growth of 89.3 ± 19%.

Regarding `N#CC(C#N)=Cc1cccc(Oc2ccccc2)c1`, the cell growth stood at 74.1 ± 8%.

As to `C=CC(=O)N1C/C(=C\c2ccc(Cl)cc2)C(=O)/C(=C/c2ccc(Cl)cc2)C1`, the cell growth amounted to 59.7 ± 22%.

On to `OCCNCN(CNCCO)c1nc(N(CNCCO)CNCCO)nc(N(CNCCO)CNCCO)n1`, for which the cell growth came to 126 ± 24%.

Take `Cc1ccc(C)c(NC(=O)C(=O)C(C(=O)c2ccc3ccccc3c2)C2OC(=O)c3ccccc32)c1` (centres undefined): the cell growth amounted to 121 ± 78%.

`CCCCCCCCCCCCC(O)C(=O)O` (centres undefined): the cell growth worked out at 115 ± 19%.

In the case of `O=C1C=C(Nc2ccccc2C(=O)CC(=O)C(=O)Nc2ccc(Cl)c(Cl)c2)c2ccccc2C1=O`, the cell growth amounted to 79.6 ± 13%.

For `O=C1Cc2c([nH]c3ccc(Br)cc23)-c2ccccc2N1`, the cell growth was 109 ± 9.9%.

The compound `Oc1cc2c3c(c1)c1cc4c(cc1c[n+]3CC2)OCO4` registered a cell growth of 97.7 ± 13%.

`O=C(O)c1ccccc1-c1ccccc1C(=O)Nc1ccc2c(c1)Cc1ccccc1-2` registered a cell growth of 80.8 ± 29%.

Consider `O=C1C=C(NCCc2ccccc2)c2ccccc2C1=O`, for which the cell growth was found to be 57.3 ± 10%.

`Cc1c(N=Cc2ccc(N(CCC#N)CCC#N)cc2)c(=O)n(-c2ccccc2)n1C` showed a cell growth of 133 ± 36%.

Turning to `C[C@@H]1CC[C@H]2C(C)(C)[C@H]3C[C@@]12CC[C@@]3(C)O`, the cell growth came out at 48.3 ± 7%.

`COc1ccc(CCN(C)CCCC(C#N)(c2ccc(OC)c(OC)c2)C(C)C)cc1OC` (centres undefined) yielded a cell growth of 115 ± 16%.

In turn, `CC1=C/C(=N\OCC(=O)O)CC(c2ccc(C(C)C)cc2)C1` (centres undefined) returned a cell growth of 12.4 ± 5%.

For `C(=N\NC1=NCCN1)/c1c2ccccc2c(/C=N/NC2=NCCN2)c2ccccc12`, the cell growth stood at 21.4 ± 5.8%.

The compound `O=c1oc2cc(O)ccc2c2oc3cc(O)ccc3c12` returned a cell growth of 124 ± 31%.
